Where “and” joins values, the source holds several entries; their conditions need not be identical. Equal values may be shown once. Records with an inconclusive call do not appear. Entries that show only a call come without a potency. Calls of active or inactive are those of the source. The call rests on the fitted dose curve; in most records, active means well fitted cell-killing curve with a large enough effect; inconclusive means small, poorly fitted or top-dose-only effect, or effect the other way; inactive means flat fitted curve, though single readings scatter. Non-standard residues stand in square brackets, D forms with d. Residues, ends and D or L forms follow the SMILES beside them. *: point of attachment. Sta = CC(C)C[C@H](N)[C@@H](O)CC(=O)O; Isovaleryl = CC(C)CC(=O)*
test system: PA-1; assay: Primary qHTS to identify gynecologic anti-cancer compounds using libraries of approved drugs and bioactive compounds (AID 1345084); details: Gynecologic cancer cell panel viability, ATPlite luminescence, 48 h; series mostly up to 57.5 µM; further: nearly all actives have a fitted effect of over 55% in size
How it was run: (§1)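 48 h compound exposure at 37 C, 5% CO2; five-point qHTS. ATPlite luminescence readout of cell ATP.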
Potency means the concentration at half of the fitted maximal effect.

| SMILES | Potency |
| --- | --- |
| O=C(NCC1CCCCN1)c1cc(OCC(F)(F)F)ccc1OCC(F)(F)F (stereo not drawn) | inactive |
| O=C(OC1C[C@H]2CC[C@@H](C1)[N+]21CCCC1)C(O)(c1ccccc1)c1ccccc1 (stereo partly drawn) | inactive |
| CCC(C)(Oc1ccc(C2(c3ccc(OC(C)(CC)C(=O)O)cc3)CCCCC2)cc1)C(=O)O (stereo not drawn) | inactive |
| Oc1ccc(OCc2ccccc2)cc1 | inactive |
| CCOC(=O)c1c(C)n(C)c2ccc(O)cc12 | inactive |
| CC(C)c1nc(CN(C)C(=O)N[C@H](C(=O)N[C@@H](Cc2ccccc2)C[C@H](O)[C@H](Cc2ccccc2)NC(=O)OCc2cncs2)C(C)C)cs1 | inactive |
| N=C(N)c1ccc2cc(OC(=O)c3ccc(N=C(N)N)cc3)ccc2c1 | inactive |
| Cc1cc(=O)oc2cc(O)ccc12 | inactive |
| c1cnc2cc3c(cc2n1)C1CNCC3C1 | inactive |
| Clc1ccc(C(Cn2ccnc2)OCc2ccsc2Cl)c(Cl)c1 (stereo not drawn) | inactive |
| CN(C)C(=O)COC(=O)Cc1ccc(OC(=O)c2ccc(N=C(N)N)cc2)cc1 | inactive |
| CC1=C(C)C(=O)C(C(CCCCCC(=O)O)c2ccccc2)=C(C)C1=O (stereo not drawn) | inactive |
| Cn1c(NCCN(CCO)CCCc2ccc([N+](=O)[O-])cc2)cc(=O)n(C)c1=O | inactive |
| O=C(O)c1cn(-c2ccc(F)cc2)c2cc(N3CCNCC3)c(F)cc2c1=O | inactive |
| CC(C)[C@H](N)C(=O)OCCOCn1cnc2c(=O)[nH]c(N)nc21 | inactive |
| Nc1ccc(S(N)(=O)=O)cc1 | inactive |
| COc1cc(OC)c(C(=O)CCCN2CCCC2)c(OC)c1 | inactive |

| SMILES | Potency |
| --- | --- |
| CC1(C)CCC(C)(C)c2cc(NC(=O)c3ccc(C(=O)O)cc3)ccc21 | inactive |
| O=C(c1ccccc1)c1ccc2n1CCC2C(=O)O (stereo not drawn) | inactive |
| O=C(O)CCNC(=O)c1ccc(N=Nc2ccc(O)c(C(=O)O)c2)cc1 | inactive |
| CN(C)c1ccc(O)c2c1C[C@H]1C[C@H]3[C@H](N(C)C)C(=O)C(C(N)=O)=C(O)[C@@]3(O)C(=O)C1=C2O | inactive |
| CNC[C@H](O)c1ccc(O)c(O)c1 | inactive |
| CCC[C@@H]1C[C@@H](C(=O)N[C@@H]([C@H]2O[C@H](SC)[C@H](O)[C@@H](O)[C@H]2O)[C@@H](C)O)N(C)C1 | inactive |
| CCC1=C(C)CN(C(=O)NCCc2ccc(S(=O)(=O)NC(=O)NC3CCC(C)CC3)cc2)C1=O (stereo not drawn) | inactive |
| CCCc1cc(=O)[nH]c(=S)[nH]1 | inactive |
| CC(C)CC(=O)N[C@H](C(=O)N[C@H](C(=O)N[C@@H](CC(C)C)[C@@H](O)CC(=O)N[C@@H](C)C(=O)N[C@@H](CC(C)C)[C@@H](O)CC(=O)O)C(C)C)C(C)C (Isovaleryl-VV[Sta]A[Sta]-OH) | inactive |
| COCCCN1CCC(NC(=O)c2cc(Cl)c(N)c3c2OCC3)CC1 | inactive |
| CC1=C(C(=O)O)N2C(=O)[C@@H](NC(=O)[C@H](N)C3=CCC=CC3)[C@H]2SC1 | inactive |
| CC(=O)NC[C@H]1CN(c2ccc(N3CCOCC3)c(F)c2)C(=O)O1 | inactive |
| CC(=O)Nc1ccc(O)cc1 | inactive |
| COc1cc2c(N3CCN(C(=O)Nc4ccc(OC(C)C)cc4)CC3)ncnc2cc1OCCCN1CCCCC1 | inactive |
| CS(=O)(=O)OCCCCOS(C)(=O)=O | inactive |
| Nc1cc(C(Cl)=C(Cl)Cl)c(S(N)(=O)=O)cc1S(N)(=O)=O | inactive |

test system: SKOV3; assay: as above; details: Gynecologic cancer cell panel viability, ATPlite luminescence, 48 h; series mostly up to 57.5 µM
How it was run: as §1

| SMILES | Potency |
| --- | --- |
| O=C(OC1C[C@H]2CC[C@@H](C1)[N+]21CCCC1)C(O)(c1ccccc1)c1ccccc1 (stereo partly drawn) | inactive |
| CCC(C)(Oc1ccc(C2(c3ccc(OC(C)(CC)C(=O)O)cc3)CCCCC2)cc1)C(=O)O (stereo not drawn) | inactive |
| Oc1ccc(OCc2ccccc2)cc1 | inactive |
| CCOC(=O)c1c(C)n(C)c2ccc(O)cc12 | inactive |
| CC(C)c1nc(CN(C)C(=O)N[C@H](C(=O)N[C@@H](Cc2ccccc2)C[C@H](O)[C@H](Cc2ccccc2)NC(=O)OCc2cncs2)C(C)C)cs1 | inactive |
| c1cnc2cc3c(cc2n1)C1CNCC3C1 | inactive |
| Clc1ccc(C(Cn2ccnc2)OCc2ccsc2Cl)c(Cl)c1 (stereo not drawn) | inactive |
| CC1=C(C)C(=O)C(C(CCCCCC(=O)O)c2ccccc2)=C(C)C1=O (stereo not drawn) | inactive |
| O=C(O)c1cn(-c2ccc(F)cc2)c2cc(N3CCNCC3)c(F)cc2c1=O | inactive |
| CC(C)[C@H](N)C(=O)OCCOCn1cnc2c(=O)[nH]c(N)nc21 | inactive |
| COc1cc(OC)c(C(=O)CCCN2CCCC2)c(OC)c1 | inactive |
| O=C(NOCC1CC1)c1ccc(F)c(F)c1Nc1ccc(I)cc1Cl | inactive |
| CN(C)c1ccc(O)c2c1C[C@H]1C[C@H]3[C@H](N(C)C)C(=O)C(C(N)=O)=C(O)[C@@]3(O)C(=O)C1=C2O | inactive |
| CNC[C@H](O)c1ccc(O)c(O)c1 | inactive |
| Nc1ncn([C@H]2C[C@H](O)[C@@H](CO)O2)c(=O)n1 | inactive |
| CC1=C(C(=O)O)N2C(=O)[C@@H](NC(=O)[C@H](N)C3=CCC=CC3)[C@H]2SC1 | inactive |
| CC(=O)NC[C@H]1CN(c2ccc(N3CCOCC3)c(F)c2)C(=O)O1 | inactive |
| CCN(CC)C(=S)SSC(=S)N(CC)CC | 631 nM (active) and 1.41 µM (active) |
| COc1cc2c(N3CCN(C(=O)Nc4ccc(OC(C)C)cc4)CC3)ncnc2cc1OCCCN1CCCCC1 | inactive |
| Nc1cc(C(Cl)=C(Cl)Cl)c(S(N)(=O)=O)cc1S(N)(=O)=O | inactive |

— PubChem BioAssay (NCATS)
